Test results taken from PMC7862700, “An all-to-all approach to the identification of sequence-specific readers for epigenetic DNA modifications on cytosine”.

Assays:
Experiment in all cases: DAPPL (digital affinity profiling via proximity ligation, sequencing); 10 mM Tris-HCl pH 7.5, 50 mM NaCl, 1 mM DTT, 4% glycerol, room temperature, 30 min; GST-TFs on glutathione beads, 16-mer random dsDNA library, 0.1% formaldehyde crosslink after washing; high values mean tight binding
Settings in all cases: protein: recombinant; tags: N-terminal GST; dsDNA, one strand shown
FLI1 = target: T1, FLI1 (Homo sapiens, UniProt Q01543 1-452)
T1 sequence: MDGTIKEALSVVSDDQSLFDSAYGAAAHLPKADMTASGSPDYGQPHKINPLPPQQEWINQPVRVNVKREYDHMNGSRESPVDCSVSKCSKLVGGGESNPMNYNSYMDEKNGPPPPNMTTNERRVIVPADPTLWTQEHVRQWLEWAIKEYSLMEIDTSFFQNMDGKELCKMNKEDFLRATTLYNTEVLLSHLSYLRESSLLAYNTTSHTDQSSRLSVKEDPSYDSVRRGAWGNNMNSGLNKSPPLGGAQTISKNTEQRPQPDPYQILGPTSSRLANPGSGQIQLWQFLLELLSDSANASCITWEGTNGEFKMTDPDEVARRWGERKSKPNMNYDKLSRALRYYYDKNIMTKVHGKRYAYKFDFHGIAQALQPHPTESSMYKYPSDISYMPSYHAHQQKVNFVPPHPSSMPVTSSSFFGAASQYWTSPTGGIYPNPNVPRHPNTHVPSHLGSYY
Procedure, shortened: (§1)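 Yeast served to express human transcription factors as GST fusions, which were then captured on glutathione beads and labelled with DNA barcodes. Pooled with a tag-only sample, they were incubated with 200 nmole of a 16-mer random double-stranded DNA library for 30 min at room temperature in Tris/NaCl/DTT/glycerol buffer, washed, crosslinked with 0.1% formaldehyde, ligated by proximity, amplified by PCR and sequenced. Dividing each hexamer's read frequency for a factor by its frequency for the tag-only sample gives the binding signal.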

ERG = target: T2, ERG (Homo sapiens, UniProt P11308 1-479)
T2 sequence: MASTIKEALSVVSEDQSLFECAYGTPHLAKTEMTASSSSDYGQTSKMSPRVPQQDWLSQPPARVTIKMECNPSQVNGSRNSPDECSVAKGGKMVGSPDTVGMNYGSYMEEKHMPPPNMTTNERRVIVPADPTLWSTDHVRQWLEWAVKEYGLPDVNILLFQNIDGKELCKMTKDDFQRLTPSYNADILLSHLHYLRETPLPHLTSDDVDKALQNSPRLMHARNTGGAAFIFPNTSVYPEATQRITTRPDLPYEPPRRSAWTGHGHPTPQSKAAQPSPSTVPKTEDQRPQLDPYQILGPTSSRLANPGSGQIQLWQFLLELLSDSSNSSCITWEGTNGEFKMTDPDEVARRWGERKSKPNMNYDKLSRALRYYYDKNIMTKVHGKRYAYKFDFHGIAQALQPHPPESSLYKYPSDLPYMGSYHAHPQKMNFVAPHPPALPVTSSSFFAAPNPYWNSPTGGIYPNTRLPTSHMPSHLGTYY
Procedure, shortened: as §1

SPIB = SPIB (Homo sapiens, UniProt Q01892 1-262)
Procedure, shortened: as §1

ELK3 = target: T3, ELK3 (Homo sapiens, UniProt P41970 1-407)
T3 sequence: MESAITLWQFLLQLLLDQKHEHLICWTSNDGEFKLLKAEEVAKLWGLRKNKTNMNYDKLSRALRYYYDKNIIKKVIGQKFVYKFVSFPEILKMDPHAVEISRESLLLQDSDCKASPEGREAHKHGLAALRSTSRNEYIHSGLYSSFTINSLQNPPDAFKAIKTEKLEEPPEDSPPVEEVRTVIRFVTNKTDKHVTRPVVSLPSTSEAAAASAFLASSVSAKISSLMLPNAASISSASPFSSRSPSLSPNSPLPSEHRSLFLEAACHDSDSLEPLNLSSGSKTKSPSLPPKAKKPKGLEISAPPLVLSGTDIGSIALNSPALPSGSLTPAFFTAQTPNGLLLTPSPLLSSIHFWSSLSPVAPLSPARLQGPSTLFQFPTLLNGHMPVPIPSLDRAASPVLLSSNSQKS
Procedure, shortened: as §1

SPIC = target: T4, SPIC (Homo sapiens, UniProt Q8N5J4 1-248)
T4 sequence: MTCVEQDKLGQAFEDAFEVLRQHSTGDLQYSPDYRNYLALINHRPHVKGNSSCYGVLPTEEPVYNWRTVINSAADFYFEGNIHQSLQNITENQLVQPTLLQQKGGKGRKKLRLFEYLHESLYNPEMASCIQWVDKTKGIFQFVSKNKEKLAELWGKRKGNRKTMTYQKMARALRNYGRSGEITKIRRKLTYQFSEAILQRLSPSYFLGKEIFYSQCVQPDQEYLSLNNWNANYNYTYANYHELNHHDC
Procedure, shortened: as §1

ELF4 = ELF4 (Homo sapiens, UniProt Q99607 1-663)
Procedure, shortened: as §1

ELK4 = target: T5, ELK4 (Homo sapiens, UniProt P28324-2 1-405)
T5 sequence: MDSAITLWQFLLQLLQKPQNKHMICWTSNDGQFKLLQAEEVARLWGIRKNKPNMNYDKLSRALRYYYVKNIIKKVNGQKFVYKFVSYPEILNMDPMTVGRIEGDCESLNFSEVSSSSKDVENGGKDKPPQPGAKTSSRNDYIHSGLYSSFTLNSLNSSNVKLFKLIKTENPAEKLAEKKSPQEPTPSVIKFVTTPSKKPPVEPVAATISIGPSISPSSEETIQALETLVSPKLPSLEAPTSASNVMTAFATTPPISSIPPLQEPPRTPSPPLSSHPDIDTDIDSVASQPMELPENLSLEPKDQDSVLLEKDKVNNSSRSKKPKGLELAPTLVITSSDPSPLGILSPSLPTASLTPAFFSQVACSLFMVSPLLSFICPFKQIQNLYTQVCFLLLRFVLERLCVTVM
Procedure, shortened: as §1

ETV2 = target: T6, ETV2 (Homo sapiens, UniProt O00321 1-342)
T6 sequence: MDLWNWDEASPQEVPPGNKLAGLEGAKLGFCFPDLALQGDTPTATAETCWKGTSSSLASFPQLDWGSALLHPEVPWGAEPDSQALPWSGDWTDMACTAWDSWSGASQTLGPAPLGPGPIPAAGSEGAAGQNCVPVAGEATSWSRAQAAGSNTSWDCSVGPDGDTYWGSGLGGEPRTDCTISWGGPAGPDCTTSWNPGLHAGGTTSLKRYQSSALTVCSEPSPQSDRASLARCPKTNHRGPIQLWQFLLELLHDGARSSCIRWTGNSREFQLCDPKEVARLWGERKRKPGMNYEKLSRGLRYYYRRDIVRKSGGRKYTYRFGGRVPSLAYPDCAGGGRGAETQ
Procedure, shortened: as §1

ELF3 = target: T7, ELF3 (Homo sapiens, UniProt P78545 1-371)
T7 sequence: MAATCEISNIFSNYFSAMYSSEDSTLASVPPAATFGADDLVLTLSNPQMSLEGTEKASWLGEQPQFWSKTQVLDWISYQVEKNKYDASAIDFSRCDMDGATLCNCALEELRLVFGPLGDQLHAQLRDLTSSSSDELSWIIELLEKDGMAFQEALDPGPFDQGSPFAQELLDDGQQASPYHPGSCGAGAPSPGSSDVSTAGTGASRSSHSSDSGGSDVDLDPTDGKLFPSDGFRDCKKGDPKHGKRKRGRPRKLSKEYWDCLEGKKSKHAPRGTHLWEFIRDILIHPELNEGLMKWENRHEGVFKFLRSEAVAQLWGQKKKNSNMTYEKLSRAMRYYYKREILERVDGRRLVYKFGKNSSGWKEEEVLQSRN
Procedure, shortened: as §1

ETV1 = ETV1 (Homo sapiens, UniProt P50549 1-477)
Procedure, shortened: as §1

ERF = target: T8, ERF (Homo sapiens, UniProt P50548 1-548)
T8 sequence: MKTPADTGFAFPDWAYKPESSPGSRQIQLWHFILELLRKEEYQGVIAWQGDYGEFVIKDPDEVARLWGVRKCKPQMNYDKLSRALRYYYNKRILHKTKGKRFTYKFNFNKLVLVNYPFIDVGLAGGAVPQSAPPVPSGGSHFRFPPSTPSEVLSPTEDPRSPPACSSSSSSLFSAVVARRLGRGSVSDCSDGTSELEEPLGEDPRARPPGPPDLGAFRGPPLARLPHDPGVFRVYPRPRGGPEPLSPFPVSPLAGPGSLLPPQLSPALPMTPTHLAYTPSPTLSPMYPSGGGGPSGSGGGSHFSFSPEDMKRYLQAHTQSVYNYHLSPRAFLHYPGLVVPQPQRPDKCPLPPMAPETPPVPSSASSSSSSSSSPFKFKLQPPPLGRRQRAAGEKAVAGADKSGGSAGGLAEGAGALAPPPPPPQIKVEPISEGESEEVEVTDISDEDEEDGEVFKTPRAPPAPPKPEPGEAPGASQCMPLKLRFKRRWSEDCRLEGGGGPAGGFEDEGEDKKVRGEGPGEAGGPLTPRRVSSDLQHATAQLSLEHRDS
Procedure, shortened: as §1

ETV3L = target: T9, ETV3L (Homo sapiens, UniProt Q6ZN32 1-361)
T9 sequence: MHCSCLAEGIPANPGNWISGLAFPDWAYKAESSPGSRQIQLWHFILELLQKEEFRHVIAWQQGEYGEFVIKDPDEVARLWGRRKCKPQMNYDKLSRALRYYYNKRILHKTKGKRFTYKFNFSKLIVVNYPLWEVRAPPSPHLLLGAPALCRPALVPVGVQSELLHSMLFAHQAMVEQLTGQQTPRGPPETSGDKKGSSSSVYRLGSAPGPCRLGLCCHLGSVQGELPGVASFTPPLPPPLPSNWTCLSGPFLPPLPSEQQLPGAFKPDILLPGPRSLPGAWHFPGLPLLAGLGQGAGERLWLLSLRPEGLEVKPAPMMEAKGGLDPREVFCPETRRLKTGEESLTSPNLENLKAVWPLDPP
Procedure, shortened: as §1

ETV7 = target: T10, ETV7 (Homo sapiens, UniProt Q9Y603 1-341)
T10 sequence: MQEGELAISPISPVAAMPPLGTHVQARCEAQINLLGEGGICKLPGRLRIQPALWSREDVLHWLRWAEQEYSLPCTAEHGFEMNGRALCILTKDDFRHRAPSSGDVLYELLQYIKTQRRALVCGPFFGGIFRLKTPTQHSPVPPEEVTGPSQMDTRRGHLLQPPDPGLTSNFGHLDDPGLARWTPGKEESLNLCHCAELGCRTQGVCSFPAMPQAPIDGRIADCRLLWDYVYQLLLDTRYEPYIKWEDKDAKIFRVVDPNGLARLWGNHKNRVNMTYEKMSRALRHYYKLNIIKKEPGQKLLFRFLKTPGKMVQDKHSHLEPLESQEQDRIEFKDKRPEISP
Procedure, shortened: as §1

ETV3 = target: T11, ETV3 (Homo sapiens, UniProt P41162-2 1-143)
T11 sequence: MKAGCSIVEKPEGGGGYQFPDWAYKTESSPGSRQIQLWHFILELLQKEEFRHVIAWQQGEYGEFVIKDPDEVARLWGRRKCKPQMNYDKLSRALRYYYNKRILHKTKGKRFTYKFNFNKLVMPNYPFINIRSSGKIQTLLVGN
Procedure, shortened: as §1

ETV6 = ETV6 (Homo sapiens, UniProt P41212 1-452)
Procedure, shortened: as §1

ETV6, sequence (P41212 whole entry): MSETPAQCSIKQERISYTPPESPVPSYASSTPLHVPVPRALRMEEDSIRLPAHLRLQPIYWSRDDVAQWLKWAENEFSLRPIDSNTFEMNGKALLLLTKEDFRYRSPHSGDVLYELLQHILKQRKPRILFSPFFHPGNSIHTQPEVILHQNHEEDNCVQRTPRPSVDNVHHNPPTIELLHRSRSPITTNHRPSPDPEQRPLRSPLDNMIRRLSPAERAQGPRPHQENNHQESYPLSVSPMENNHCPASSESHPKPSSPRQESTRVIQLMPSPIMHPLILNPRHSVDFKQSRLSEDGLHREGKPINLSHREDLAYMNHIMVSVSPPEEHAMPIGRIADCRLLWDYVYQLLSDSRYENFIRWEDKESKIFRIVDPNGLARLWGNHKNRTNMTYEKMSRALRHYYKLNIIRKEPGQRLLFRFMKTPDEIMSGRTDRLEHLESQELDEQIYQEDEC
ELF4, sequence (Q99607 whole entry): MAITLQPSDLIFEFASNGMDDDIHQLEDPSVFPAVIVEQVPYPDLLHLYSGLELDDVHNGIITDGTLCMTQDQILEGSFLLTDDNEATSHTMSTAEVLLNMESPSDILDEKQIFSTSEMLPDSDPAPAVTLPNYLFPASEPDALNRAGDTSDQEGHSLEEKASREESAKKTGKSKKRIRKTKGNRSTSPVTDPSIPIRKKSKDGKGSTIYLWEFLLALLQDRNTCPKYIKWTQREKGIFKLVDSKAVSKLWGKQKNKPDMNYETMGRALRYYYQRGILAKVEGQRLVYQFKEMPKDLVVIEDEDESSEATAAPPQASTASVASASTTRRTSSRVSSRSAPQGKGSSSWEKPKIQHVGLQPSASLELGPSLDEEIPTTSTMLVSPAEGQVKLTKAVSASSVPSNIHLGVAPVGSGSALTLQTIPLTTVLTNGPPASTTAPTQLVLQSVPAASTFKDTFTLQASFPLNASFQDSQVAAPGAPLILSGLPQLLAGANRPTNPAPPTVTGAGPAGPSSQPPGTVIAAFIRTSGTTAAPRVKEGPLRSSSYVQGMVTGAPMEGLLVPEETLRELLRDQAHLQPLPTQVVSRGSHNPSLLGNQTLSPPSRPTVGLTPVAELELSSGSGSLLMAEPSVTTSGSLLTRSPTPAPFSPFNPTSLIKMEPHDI
SPIB, sequence (Q01892 whole entry): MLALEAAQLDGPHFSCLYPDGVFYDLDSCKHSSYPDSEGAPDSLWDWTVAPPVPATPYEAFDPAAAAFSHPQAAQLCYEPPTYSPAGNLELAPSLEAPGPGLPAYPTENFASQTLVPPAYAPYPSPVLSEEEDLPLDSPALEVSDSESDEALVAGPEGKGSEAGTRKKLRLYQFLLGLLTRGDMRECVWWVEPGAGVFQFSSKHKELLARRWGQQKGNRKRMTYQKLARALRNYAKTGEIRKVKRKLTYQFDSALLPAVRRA
ETV1, sequence (P50549 whole entry): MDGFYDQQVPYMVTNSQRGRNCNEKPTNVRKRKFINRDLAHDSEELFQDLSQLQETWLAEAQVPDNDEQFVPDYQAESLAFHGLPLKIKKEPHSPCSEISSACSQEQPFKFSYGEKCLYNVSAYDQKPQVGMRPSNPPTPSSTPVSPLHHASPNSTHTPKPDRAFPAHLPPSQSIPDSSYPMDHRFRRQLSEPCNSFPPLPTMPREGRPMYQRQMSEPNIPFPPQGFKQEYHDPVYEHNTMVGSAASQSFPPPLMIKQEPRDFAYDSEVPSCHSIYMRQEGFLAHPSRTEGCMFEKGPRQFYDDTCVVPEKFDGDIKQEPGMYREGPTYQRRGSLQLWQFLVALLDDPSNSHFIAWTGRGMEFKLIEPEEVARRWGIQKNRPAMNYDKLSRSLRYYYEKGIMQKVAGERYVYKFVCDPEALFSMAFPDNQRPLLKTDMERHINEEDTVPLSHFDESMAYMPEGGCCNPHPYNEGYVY

TCGAGC
binding signal (FLI1): 1.02 fold enrichment (6-mer frequency, TF over GST control)
binding signal (ERG): 1.03 fold enrichment (6-mer frequency, TF over GST control)
binding signal (SPIB): 1.1 fold enrichment (6-mer frequency, TF over GST control)
binding signal (ELK3): 1.01 fold enrichment (6-mer frequency, TF over GST control)
binding signal (SPIC): 1.04 fold enrichment (6-mer frequency, TF over GST control)
binding signal (ELF4): 1.03 fold enrichment (6-mer frequency, TF over GST control)
binding signal (ELK4): 1.11 fold enrichment (6-mer frequency, TF over GST control)
binding signal (ETV2): 1.04 fold enrichment (6-mer frequency, TF over GST control)
binding signal (ELF3): 1 fold enrichment (6-mer frequency, TF over GST control)
binding signal (ETV1): 1.08 fold enrichment (6-mer frequency, TF over GST control)
binding signal (ERF): 1.03 fold enrichment (6-mer frequency, TF over GST control)
binding signal (ETV3L): 1.15 fold enrichment (6-mer frequency, TF over GST control)
binding signal (ETV7): 1.09 fold enrichment (6-mer frequency, TF over GST control)
binding signal (ETV3): 1.03 fold enrichment (6-mer frequency, TF over GST control)
binding signal (ETV6): 1.02 fold enrichment (6-mer frequency, TF over GST control)
